Structures are written as SMILES. Values joined by “and” are separate entries in the source; they are usually repeats but may differ in a detail not shown here. Equal entries are not always repeated. Values without a mark were called inactive. Active and inactive are the calls of the source. No rule for the calls is given here.

Sequence of Botulinum neurotoxin type A (Clostridium botulinum) (P0DPI0 whole entry, looked up): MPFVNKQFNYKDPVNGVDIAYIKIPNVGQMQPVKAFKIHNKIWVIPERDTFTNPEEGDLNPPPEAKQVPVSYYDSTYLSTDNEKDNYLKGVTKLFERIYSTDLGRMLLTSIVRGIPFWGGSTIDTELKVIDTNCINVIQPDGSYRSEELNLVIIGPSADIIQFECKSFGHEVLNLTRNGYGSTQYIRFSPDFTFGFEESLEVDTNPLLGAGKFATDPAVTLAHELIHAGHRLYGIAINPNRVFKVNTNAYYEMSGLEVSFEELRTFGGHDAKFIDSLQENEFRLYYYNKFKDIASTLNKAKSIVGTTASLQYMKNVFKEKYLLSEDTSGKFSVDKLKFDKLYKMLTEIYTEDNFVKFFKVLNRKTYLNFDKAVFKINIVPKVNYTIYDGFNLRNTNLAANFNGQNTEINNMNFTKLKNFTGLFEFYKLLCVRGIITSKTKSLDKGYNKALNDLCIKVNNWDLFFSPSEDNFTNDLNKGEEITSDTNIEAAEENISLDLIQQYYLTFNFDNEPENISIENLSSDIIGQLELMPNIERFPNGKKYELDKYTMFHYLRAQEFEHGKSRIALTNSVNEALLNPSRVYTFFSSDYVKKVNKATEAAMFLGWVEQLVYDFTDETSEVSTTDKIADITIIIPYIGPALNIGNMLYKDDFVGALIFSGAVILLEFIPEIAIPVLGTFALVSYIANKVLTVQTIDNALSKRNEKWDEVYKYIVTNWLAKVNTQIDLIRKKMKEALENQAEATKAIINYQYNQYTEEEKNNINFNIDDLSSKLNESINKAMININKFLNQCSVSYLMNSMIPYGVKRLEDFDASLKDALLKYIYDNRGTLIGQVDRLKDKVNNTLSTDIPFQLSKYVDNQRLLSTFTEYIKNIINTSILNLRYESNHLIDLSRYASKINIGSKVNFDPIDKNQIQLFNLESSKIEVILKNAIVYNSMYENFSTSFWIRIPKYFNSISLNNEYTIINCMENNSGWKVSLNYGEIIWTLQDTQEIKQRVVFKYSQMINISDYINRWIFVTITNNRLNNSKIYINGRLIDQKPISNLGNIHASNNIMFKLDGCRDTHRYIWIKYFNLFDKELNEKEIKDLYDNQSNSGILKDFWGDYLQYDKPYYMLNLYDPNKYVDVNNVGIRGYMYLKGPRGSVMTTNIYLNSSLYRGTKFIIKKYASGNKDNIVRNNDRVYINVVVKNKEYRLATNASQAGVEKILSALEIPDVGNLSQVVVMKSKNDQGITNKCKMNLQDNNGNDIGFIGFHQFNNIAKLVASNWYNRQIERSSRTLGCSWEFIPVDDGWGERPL

One experiment relates to Botulinum neurotoxin type F light chain protease (Clostridium botulinum). The experiment can be described thus: Clostridium botulinum type F light chain protease inhibitors, microsphere substrate cleavage, validation (AID 588459). The note with it: multiplex microsphere protease substrate cleavage assay, flow cytometry; at 10 µM; hits give high values. (In general: In flow cytometry, cells or beads pass a laser one at a time.)
Regarding `CN1C[C@H](CNC(=O)OCc2ccccc2)C[C@@H]2c3cccc4c3c(cn4C)C[C@H]21`, the inhibition (usually the relative decrease from the control value, in per cent) was -0.5%.

`C[N+]1(C)C2CCC1CC(OC(=O)C(CO)c1ccccc1)C2` (stereo not given): the inhibition is -5.3%.

As for `CCC1(c2ccccc2)C(=O)N(COC)C(=O)N(COC)C1=O`, the inhibition was 2%.

Turning to `CCn1c(O)c(C(=O)CC2NCCc3ccccc32)c(=O)n(CC)c1=S` (stereo not given), the inhibition is 2.4%.

`NC(=O)CN1CCCC1=O`: the inhibition is 1.5%.

Consider `Cc1ccsc1C(=O)C1CCCN(Cc2cc3ccccc3o2)C1` (stereo not given), for which the inhibition was 2.8%.

Take `CN1C2CCC1CC(OC(=O)c1ccc(Cl)cc1)C2` (stereo not given): the inhibition is 0%.

For the molecule `Cn1c(O)c(C=NCCc2c[nH]c3ccccc23)c(=O)n(C)c1=O`, the inhibition was -1.3%.

For the molecule `CC12CN3CC(C)(CN(C1)C3c1cccs1)C2=O` (stereo not given), the inhibition is -2.3%.

On to `[N-]=[N+]=CC(=O)OC[C@H](N)C(=O)O`, for which the inhibition is 2.7%.

For the molecule `COP(=O)(OC)C(O)C(Cl)(Cl)Cl` (stereo not given), the inhibition is -1%.

As to `CC(C)[N+](C)(CCC(C(N)=O)(c1ccccc1)c1ccccc1)C(C)C`, the inhibition was -5%.

Take `C[C@@]1(CO)[C@H](O)CC[C@@]2(C)[C@H]1CC[C@H]1C[C@@H]3C[C@@]12CC[C@]3(O)CO`: the inhibition was 4.1%.

In the case of `O=C1CCCC2=C1C(c1cccnc1)Nc1ccccc1N2` (stereo not given), the inhibition was 0.4%.

In the case of `O=c1[nH]c(=S)n(-c2ccccc2)c(O)c1/C=N/N1CCCCC1c1cccnc1` (stereo not given), the inhibition was -0.8%.

Take `Clc1ccc(C2NCCc3[nH]cnc32)cc1` (stereo not given): the inhibition is 1.1%.

Take `Cc1ccc(-n2c(C)cc(/C=C3/C(=O)NC(=O)N(C)C3=O)c2C)cc1`: the inhibition was -1.4%.

Consider `C[N+]1(C)CCc2cc3c(cc2[C@H]1[C@@H]1OC(=O)c2c1ccc1c2OCO1)OCO3`, for which the inhibition is -0.6% and -2.3%.

Consider `COc1ccc(NC2=NCC(C)S2)cc1` (stereo not given), for which the inhibition was -2.8%.

As for `CC12CN3CC(C)(CN(C1)C3c1cccs1)C2O` (stereo not given), the inhibition was -2.4%.

Turning to `O=C1NCCN2CCCC12` (stereo not given), the inhibition is -0.2%.

In the case of `NNC(=O)c1ccc(Cl)cc1`, the inhibition is -1.9%.

For the molecule `CN1CCN(C(=O)OC2c3nccnc3C(=O)N2c2ccc(Cl)cn2)CC1` (stereo not given), the inhibition was 4.3%.

Turning to `O=c1[nH]c2ccccc2n1C1CCN(CCCC(c2ccc(F)cc2)c2ccc(F)cc2)CC1`, the inhibition was -2.3%.

Turning to `O=C1NC(=O)C2(Cc3ccccc3N3CCCC32)C(=O)N1c1ccc(Cl)cc1` (stereo not given), the inhibition is -0.7%.

For `CC1CCC[C@H](O)CCCCCc2cc(O)cc(O)c2C(=O)O1` (stereo not given in full), the inhibition is -0.6%.

Take `O=c1cccc2n1C[C@H]1C[C@@H]2CN2CCCC[C@@H]12`: the inhibition was -0.6%.

Turning to `CC(=O)OC1C2CCC1C(N1CCCC1)CC2` (stereo not given), the inhibition was -2.3%.

Consider `CCOc1ccc(C2C(C#N)=C(N)Oc3c2c(=O)oc2ccccc32)cc1` (stereo not given), for which the inhibition is -0.4%.

In the case of `COc1cc2c3cc1Oc1cc(ccc1O)C[C@@H]1c4c(cc(OC)c(O)c4Oc4ccc(cc4)C[C@H]3N(C)CC2)CCN1C`, the inhibition is -3.1%.

Regarding `CN1CC[C@@]23CCCC[C@@H]2[C@@H]1Cc1ccc(O)cc13`, the inhibition was -10%.

In the case of `O=c1c2ccccc2[se]n1-c1ccccc1`, the inhibition is 33.2% (active).

Turning to `CC[N+]1(C)CCCC(OC(=O)C(O)(c2ccccc2)c2ccccc2)C1` (stereo not given), the inhibition was 0.8%.

On to `C[C@]12CCC(=O)C=C1CCC1C2CC[C@@]2(C)C1CC[C@@]2(O)CC#N` (stereo not given in full), for which the inhibition is 3.3%.

As to `C[C@H]1CC[C@@]2(C)[C@@H](CC[C@@H]3[C@@H]2CC[C@]2(C)[C@@H](O)CC[C@@H]32)C1`, the inhibition was 2%.

With `C[C@H]1OC[C@@H](C[N+](C)(C)C)O1`, the inhibition is 0.4%.

Take `CC(C)(C)C(O)C(Oc1ccc(Cl)cc1)n1cncn1` (stereo not given): the inhibition was -0.4%.

For `C[C@@H]1O[C@@H](O[C@H]2C[C@@H](O)[C@]3(CO)[C@H]4[C@H](O)C[C@]5(C)[C@@H](C6COC(=O)C6)CC[C@]5(O)[C@@H]4CC[C@]3(O)C2)[C@H](O)[C@H](O)[C@H]1O` (stereo not given in full), the inhibition is -0.5%.

Take `CC(=O)c1ccc(-c2ccccc2)cc1`: the inhibition is -2.6%.

Regarding `CCOC(=O)c1cc2c(cn1)[nH]c1ccccc12`, the inhibition is 2.3%.

The next experiment concerns the target Botulinum neurotoxin type A (Clostridium botulinum) (UniProt P0DPI0). The experiment can be described thus: BoNT/A light chain protease inhibitors, biochemical, multiplex microsphere flow cytometry, validation set (AID 588460). The note with it: at 10 µM, hits give high values.
Turning to `CN1C[C@H](CNC(=O)OCc2ccccc2)C[C@@H]2c3cccc4c3c(cn4C)C[C@H]21`, the inhibition was 1.5%.

With `C[N+]1(C)C2CCC1CC(OC(=O)C(CO)c1ccccc1)C2` (stereo not given), the inhibition was -0.6%.

As for `CCC1(c2ccccc2)C(=O)N(COC)C(=O)N(COC)C1=O`, the inhibition is -0.2%.

Turning to `CCn1c(O)c(C(=O)CC2NCCc3ccccc32)c(=O)n(CC)c1=S` (stereo not given), the inhibition is 1.1%.

For the molecule `NC(=O)CN1CCCC1=O`, the inhibition was 0.4%.

Take `Cc1ccsc1C(=O)C1CCCN(Cc2cc3ccccc3o2)C1` (stereo not given): the inhibition is -0.7%.

As to `CN1C2CCC1CC(OC(=O)c1ccc(Cl)cc1)C2` (stereo not given), the inhibition was -1.9%.

`Cn1c(O)c(C=NCCc2c[nH]c3ccccc23)c(=O)n(C)c1=O`: the inhibition was 1.4%.

For the molecule `CC12CN3CC(C)(CN(C1)C3c1cccs1)C2=O` (stereo not given), the inhibition is -0.1%.

In the case of `[N-]=[N+]=CC(=O)OC[C@H](N)C(=O)O`, the inhibition was 1.2%.

`COP(=O)(OC)C(O)C(Cl)(Cl)Cl` (stereo not given): the inhibition is -0.6%.

Turning to `CC(C)[N+](C)(CCC(C(N)=O)(c1ccccc1)c1ccccc1)C(C)C`, the inhibition is -2.6%.

In the case of `C[C@@]1(CO)[C@H](O)CC[C@@]2(C)[C@H]1CC[C@H]1C[C@@H]3C[C@@]12CC[C@]3(O)CO`, the inhibition is 1%.

As for `O=C1CCCC2=C1C(c1cccnc1)Nc1ccccc1N2` (stereo not given), the inhibition was -2.1%.

In the case of `O=c1[nH]c(=S)n(-c2ccccc2)c(O)c1/C=N/N1CCCCC1c1cccnc1` (stereo not given), the inhibition is 0.8%.

Take `Clc1ccc(C2NCCc3[nH]cnc32)cc1` (stereo not given): the inhibition is 0.7%.

Take `Cc1ccc(-n2c(C)cc(/C=C3/C(=O)NC(=O)N(C)C3=O)c2C)cc1`: the inhibition is 0.3%.

Take `C[N+]1(C)CCc2cc3c(cc2[C@H]1[C@@H]1OC(=O)c2c1ccc1c2OCO1)OCO3`: the inhibition is -1% and -0.6%.

On to `COc1ccc(NC2=NCC(C)S2)cc1` (stereo not given), for which the inhibition is 0.2%.

As to `CC12CN3CC(C)(CN(C1)C3c1cccs1)C2O` (stereo not given), the inhibition is -1.2%.

Consider `O=C1NCCN2CCCC12` (stereo not given), for which the inhibition is -0.6%.

As to `NNC(=O)c1ccc(Cl)cc1`, the inhibition was 0.4%.

On to `CN1CCN(C(=O)OC2c3nccnc3C(=O)N2c2ccc(Cl)cn2)CC1` (stereo not given), for which the inhibition was -0.8%.

For `O=c1[nH]c2ccccc2n1C1CCN(CCCC(c2ccc(F)cc2)c2ccc(F)cc2)CC1`, the inhibition is -1.7%.

In the case of `O=C1NC(=O)C2(Cc3ccccc3N3CCCC32)C(=O)N1c1ccc(Cl)cc1` (stereo not given), the inhibition was 0.8%.

On to `CC1CCC[C@H](O)CCCCCc2cc(O)cc(O)c2C(=O)O1` (stereo not given in full), for which the inhibition was 0.6%.

As for `O=c1cccc2n1C[C@H]1C[C@@H]2CN2CCCC[C@@H]12`, the inhibition is -0.2%.

With `CC(=O)OC1C2CCC1C(N1CCCC1)CC2` (stereo not given), the inhibition was -0.8%.

`CCOc1ccc(C2C(C#N)=C(N)Oc3c2c(=O)oc2ccccc32)cc1` (stereo not given): the inhibition was 0.3%.

`COc1cc2c3cc1Oc1cc(ccc1O)C[C@@H]1c4c(cc(OC)c(O)c4Oc4ccc(cc4)C[C@H]3N(C)CC2)CCN1C`: the inhibition was -3%.

Turning to `CN1CC[C@@]23CCCC[C@@H]2[C@@H]1Cc1ccc(O)cc13`, the inhibition was -1.6%.

Take `O=c1c2ccccc2[se]n1-c1ccccc1`: the inhibition was 92.6% (active).

For `CC[N+]1(C)CCCC(OC(=O)C(O)(c2ccccc2)c2ccccc2)C1` (stereo not given), the inhibition is -0.6%.

Turning to `C[C@]12CCC(=O)C=C1CCC1C2CC[C@@]2(C)C1CC[C@@]2(O)CC#N` (stereo not given in full), the inhibition is -0.9%.

`C[C@H]1CC[C@@]2(C)[C@@H](CC[C@@H]3[C@@H]2CC[C@]2(C)[C@@H](O)CC[C@@H]32)C1`: the inhibition was 1.1%.

Take `C[C@H]1OC[C@@H](C[N+](C)(C)C)O1`: the inhibition was 0.4%.

For `CC(C)(C)C(O)C(Oc1ccc(Cl)cc1)n1cncn1` (stereo not given), the inhibition is 0%.

As for `C[C@@H]1O[C@@H](O[C@H]2C[C@@H](O)[C@]3(CO)[C@H]4[C@H](O)C[C@]5(C)[C@@H](C6COC(=O)C6)CC[C@]5(O)[C@@H]4CC[C@]3(O)C2)[C@H](O)[C@H](O)[C@H]1O` (stereo not given in full), the inhibition is -0.7%.

For `CC(=O)c1ccc(-c2ccccc2)cc1`, the inhibition was -1.2%.

For `CCOC(=O)c1cc2c(cn1)[nH]c1ccccc12`, the inhibition is 0.5%.

These data come from PubChem BioAssay.
